According to PubChem BioAssay AID2401 (Southern Research Specialized Biocontainment Screening …, 2010):
The campaign covered roughly 2,200 compounds. About 530 (24%) were called active.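 The calls were made as follows: active = inhibition above a set limit at one or more concentrations of the dose series; inactive = inhibition under that limit at every dose.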 Not all results are given here. A call without a number means that no potency is given here. Potency and affinity values are given separately.

test: nmpC-GFP reporter counter-screen in S. Typhimurium, dose response, counter-screen for PhoP regulon inhibitor project, Salmonella Typhimurium, GFP fluorescence (AID 2401); settings: 4 h; series mostly up to 150 µM;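 also: S. typhimurium with Mg-insensitive nmpC-GFP reporter grown at 10 µM Mg2+; drop in reporter fluorescence reflects general culture growth inhibition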

| SMILES | outcome |
| --- | --- |
| c1coc(CNc2c3c(nc4ncnn24)CCCC3)c1 | inactive |
| O=C(NNc1nc(-c2ccccc2)cs1)c1ccco1 | inactive |
| COCCNS(=O)(=O)c1cccn1-c1ncc(C(F)(F)F)cc1Cl | inactive |
| CC(=O)c1c(C)n([O-])c2cc(F)c(F)cc2[n+]1=O | inactive |
| CCOC(=O)CN(C)Cc1c[nH]c2ccccc12 | inactive |
| O=c1c2cc(Br)ccc2nc(-c2ccccc2)n1O | inactive |
| N#Cc1c(-c2ccco2)cc(-c2ccc(F)cc2)nc1N | inactive |
| O=C1N2CCCc3cccc(c32)C12Nc1ccccc1S2 (configuration not stated) | inactive |
| CN1CCN(C(c2cccc(C(F)(F)F)c2)c2nnnn2C(C)(C)C)CC1 (configuration not stated) | inactive |
| C#CCN1C(=O)C(O)(CC(=O)c2ccc(OC)c(OC)c2)c2ccccc21 (configuration not stated) | inactive |
| CCCCn1cnc2sc(-c3ccccc3)cc2c1=O | inactive |
| O=C(Nc1ccc2c(c1)OCO2)c1cnn2cccnc12 | inactive |
| CN(C)S(=O)(=O)Oc1ccsc1C(=O)Nc1ccccc1Cl | inactive |
| CCSc1cc(N2CCCC2)nc(-c2cccc(C)c2)n1 | inactive |
| CC(C)c1ccc(C2C3CSCC=C3C(C#N)=C(N)C2(C#N)C#N)cc1 (configuration not stated) | inactive |
| Cn1c(CN2CCCCC2)nc2cc(NS(=O)(=O)c3ccc(Cl)cc3)ccc21 | inactive |
| COc1ccc(S(=O)(=O)N2Cc3ccccc3CC2C(=O)N2CCOCC2)cc1OC (configuration not stated) | inactive |
| Clc1ccc(SCCCCn2ccnc2)cc1 | inactive |
| O=c1[nH]c(NNC(=S)NCc2ccccc2)nc2c1C1(CCCCC1)Cc1ccccc1-2 | inactive |
| O=C(CSc1nnc2c(Cl)cc(Cl)cn12)NC1CCS(=O)(=O)C1 (configuration not stated) | inactive |
| O=S1(=O)C=CC(Nc2cccc(Cl)c2)C1 (configuration not stated) | inactive |
| CCc1cccc(NC(=O)Nc2cccs2)c1 | inactive |
| COc1cccc2c(=O)c3c(cnn3C)n(C)c12 | inactive |
| COC(=O)c1cccc(NC(=O)CCCOc2ccccc2)c1 | inactive |

| SMILES | outcome |
| --- | --- |
| O=C(NCc1cccs1)c1cccc(Nc2nc3ccc(Br)cc3[nH]2)c1 | inactive |
| Cn1c(=O)n(CC(=O)Nc2ccccc2)c2ccccc21 | inactive |
| O=C(O)C1CC=CCC1C(=O)NC12CC3CC(CC(C3)C1)C2 (configuration not stated) | inactive |
| O=C(OCc1nnc(-c2ccccc2)o1)c1ccc(S(=O)(=O)NCc2ccco2)cc1 | inactive |
| CCOC(=S)SCC(=O)Nc1nc(-c2ccccc2)cs1 | inactive |
| Cc1ccc(NC(=O)CCN2CCc3ccccc3C2)cc1 | inactive |
| Cc1ccc(C[n+]2cc(-c3ccc(Cl)cc3)n3c2CCC3)cc1 | inactive |
| COc1ccc(-c2csc(NC(=O)C3CCCO3)n2)cc1 (configuration not stated) | inactive |
| CN(C)CC(=O)Nc1nc(-c2ccccc2)cs1 | inactive |
| Cc1nc(NC(=O)c2ccccc2)sc1-c1csc(Nc2ccc(F)cc2)n1 | inactive |
| CCOC(=O)C1=C(C)N(CCO)C(=O)NC1c1cccc(O)c1 (configuration not stated) | inactive |
| CCCNC(=O)CSc1nnc(C)s1 | inactive |
| Cc1nc2c(Cl)cccc2c2c1CC(CBr)O2 (configuration not stated) | inactive |
| CCC1=NNc2cccc3c(OC)ccc1c23 | inactive |
| COc1ccc(-c2c/c(=N\c3nc(-c4ccccc4)c(C)s3)c3ccccc3o2)cc1O | inactive |
| COC(=O)c1c(C)oc2ccc(NS(=O)(=O)c3cccs3)cc12 | inactive |
| O=C(CCNS(=O)(=O)c1cccc2nsnc12)NCc1cccs1 | inactive |
| O=C(NCc1cccs1)[C@@H]1CSC2c3ccccc3C(=O)N21 (some centres not stated) | inactive |
| Nc1cc(N)nc(SCc2cc(=O)oc3cc4c(cc23)CCC4)n1 | inactive |
| CCCn1c(SCC(=O)c2c(C)[nH]c(C)c2C(=O)OCC)nc2ccccc21 | inactive |
| O=C(CCCN1C(=O)CCC1=O)Nc1ccc2c(c1)OCCO2 | inactive |
| CCCCCNS(=O)(=O)c1cc(C)ccc1OC | inactive |
| CCCCn1nnnc1NCc1cc(OC)c(OC)cc1OC | inactive |
| Cc1ccc(S(=O)(=O)NCCC(=O)OCn2nnc3ccccc3c2=O)cc1 | inactive |

| SMILES | outcome |
| --- | --- |
| COc1ccc(-c2nnn(CC(=O)N(Cc3ccco3)C(C(=O)NCC3CCCO3)c3ccco3)n2)cc1 (configuration not stated) | inactive |
| COC(=O)c1cc(C#N)c(Oc2ccc(F)cc2)nc1C | inactive |
| O=C1C(c2ccc(F)cc2)N(Cc2ccc3c(c2)OCO3)C(=O)CN1C1CCCCCC1 (configuration not stated) | inactive |
| Cc1ccc(-c2[nH]c(-c3ccc(Cl)cc3)nc2SCC(=O)NCC2CCCO2)cc1 (configuration not stated) | inactive |
| COc1cc(C(=O)NC(=S)Nc2ccc3oc(=O)ccc3c2)cc(OC)c1OC | inactive |
| Cc1nc(N2CCN(c3ccccc3)CC2)nc2c1C(=O)CC(C)C2 (configuration not stated) | inactive |
| O=C(Nc1ccc2oc(-c3ccc(Cl)c(Cl)c3)nc2c1)c1ncn[nH]1 | inactive |
| O=C(NCc1ccccn1)c1cn(-c2ccccc2)nc1-c1ccc(Cl)cc1 | inactive |
| O=C(OCc1ccccc1)c1cn(-c2ccccc2)nc1-c1ccncc1 | inactive |
| O=C(COC(=O)c1cn(-c2ccccc2)nc1-c1ccccc1)c1cccc([N+](=O)[O-])c1 | inactive |
| CCc1ccc(C(c2c(C)nn(-c3ccccc3)c2N)c2c(C)nn(-c3ccccc3)c2N)cc1 | inactive |
| C/C(=N\N=C(/N)SC1CC(=O)N(c2cccc(Cl)c2)C1=O)c1cccs1 (configuration not stated) | inactive |
| Cc1ccc(-n2ncc3c(N4CCN(c5ccccc5)CC4)ncnc32)c(C)c1 | inactive |
| Cc1ccccc1-n1c(=O)c2ccccc2n2cnnc12 | inactive |
| CCCn1nnc(NC(=O)c2ccc(Br)o2)n1 | inactive |
| O=C(NCc1cccnc1)c1ccc(Cl)cc1[N+](=O)[O-] | inactive |
| Cc1cc([N+](=O)[O-])cc2ncccc12 | inactive |
| Cc1ccc(NC(=O)COc2ncnc3c(Cl)cc(Cl)cc23)cc1[N+](=O)[O-] | inactive |
| CC1(C)CC(=O)C2=C(C1)N(c1ccc(F)cc1)C(N)=C(C#N)C2c1cccs1 (configuration not stated) | inactive |
| CCn1c(=O)c(=O)[nH]c2cc(C(=O)NCC3CCCCC3)ccc21 | inactive |
| O=c1c2c([nH]c3ccccc13)CCCCC2 | inactive |
| Cc1cc(NC(=O)c2ccco2)ccc1-n1cnnn1 | inactive |
| c1ccc(CSc2nnc(-c3ccncc3)o2)cc1 | inactive |
| O=C1Nc2ccc(F)cc2C12SCCS2 | inactive |

| SMILES | outcome |
| --- | --- |
| CC(=S)c1c(C)cc2cc(C)ccn12 | inactive |
| COc1ccc(N=c2cc(-c3ccc(OC)cc3)oc3ccccc23)cc1 | inactive |
| CN1C(=S)N(c2ccccc2)C(=O)/C1=C/c1ccco1 | inactive |
| CCn1c(SCc2ccc(F)cc2)nc2ccccc2c1=O | inactive |
| COC(=O)c1ccc(CSc2nnnn2-c2ccccc2)o1 | inactive |
| CCOC(=O)c1cnc2ccccc2c1Nc1ccc2c(c1)OCCO2 | inactive |
| Nc1ccc(Nc2ccccc2)c(Cl)c1 | inactive |
| CCOc1ccc(CNc2ccc(N3CCCC3)cc2)cc1 | inactive |
| CCc1ccc(Nc2nc(N)nc(CSc3nc4ccccc4s3)n2)cc1 | inactive |
| Cc1cccc(Nc2nc(N)nc(CN3CCN(c4ccccc4)CC3)n2)c1 | inactive |
| CCOc1ccc(Nc2nc(NCCN3CCOCC3)nc(OC)n2)cc1 | inactive |
| C=CCN=C(NC#N)SCc1ccccc1Cl | inactive |
| Cc1ccc(NC(=O)C2CC(=O)NC(N3CCCCC3)=N2)cc1Cl (configuration not stated) | inactive |
| COC(=O)N1CCN(c2ccc(Cl)c(Cl)c2)CC1 | inactive |
| O=C(COc1ncnc2sccc12)N1CCN(S(=O)(=O)c2ccc(Cl)cc2)CC1 | inactive |
| CC1CCN(C(c2cc3cc4c(cc3[nH]c2=O)OCO4)c2nnnn2CC2CCCO2)CC1 (configuration not stated) | inactive |
| CCOC(=O)C[n+]1c(C)sc2ccc(OC)cc21 | inactive |
| COc1ccc(C)cc1Nc1nc(-c2c(C)[nH]c3ccccc23)cs1 | inactive |
| CCOC(=O)c1c(N)ssc1=S | inactive |
| O=c1[nH]c(NCc2ccco2)nnc1Cc1ccccc1Cl | inactive |
| N/C(=N\OC(=O)c1ccc(F)cc1)c1nonc1N | inactive |
| O=C(c1ccccc1)N1CCN(c2ccc([N+](=O)[O-])c(NCc3ccco3)c2)CC1 | inactive |
| O=C(NC(=Nc1ccccc1)N1CCOCC1)Nc1ccccc1 | inactive |
| COc1ccc(C(=O)On2c(-c3ccc(Br)cc3)nc3ccccc3c2=O)cc1 | inactive |

| SMILES | outcome |
| --- | --- |
| Cc1cc(-c2csc(N)n2)c(C)n1-c1ccccc1 | inactive |
| N#CC1=C(N)N=C(SCc2cccc3ccccc23)C(C(N)=O)C12CCCCC2 (configuration not stated) | inactive |
| CCCCC1CCC(C(=O)Nc2ccccc2)CC1 (configuration not stated) | inactive |
| Cc1ccc(CCNC(=O)C2CCCN(S(=O)(=O)c3c(C)noc3C)C2)cc1 (configuration not stated) | inactive |
| c1ccc2c(c1)ncn2CCCCOc1ccc2c(c1)CCC2 | inactive |
| O=C(c1ccc(CSc2nc3ccncc3[nH]2)cc1)N1CCN(c2cccc(Cl)c2)CC1 | inactive |
| CC(=O)N1N=C(c2ccco2)CC1c1ccc(Br)cc1 (configuration not stated) | inactive |
| OCCCNc1nc(-c2ccc(Cl)cc2)nnc1-c1ccc(Br)cc1 | inactive |
| CC(C)[C@@H]1CC[C@@H](C)C[C@H]1OC(=O)C[n+]1cc(-c2ccc(Cl)cc2)n2c1CCCCC2 | inactive |
| COc1ccc(-n2c(CNc3ccc(C)cc3)nnc2SCc2ccccc2)cc1 | inactive |
| Cn1cc(-c2nnnn2-c2cccc(C(F)(F)F)c2)c(C(F)(F)F)n1 | inactive |
| CCn1c(CNC(=O)c2cccc(C)c2)nc2ccccc21 | inactive |
| COc1ccccc1-c1c(C#N)c(N)nc2c1CCc1ccccc1-2 | inactive |
| O=c1cc(Cc2ccccc2)[nH]c(=S)[nH]1 | inactive |
| CCOC(=O)Cc1ccc(NS(=O)(=O)c2ccc(SC)cc2)cc1 | inactive |
| NC1=NC(=Nc2cccc(Cl)c2)c2ccccc21 | inactive |
| C#CCOc1ccc(/C=C2\SC(=S)N(Cc3cccnc3)C2=O)cc1 | inactive |
| COCCNC(=O)c1ccc(C(=O)NCCOC)s1 | inactive |
| CC(Nc1ccc(Br)cn1)c1cc(Cl)ccc1O (configuration not stated) | inactive |
| COc1cc([N+](=O)[O-])cc(/C=N/NC(=O)c2cccnc2)c1O | inactive |
| COc1ccc(/C=N/NC(=O)c2ccc3c(c2)OCCO3)cc1[N+](=O)[O-] | inactive |
